Only some compounds are listed: those with a hit (about 7% of all), similar ones and a draw of the others.
DRD3 agonist = qHTS of D3 Dopamine Receptor Agonist: qHTS | D(3) dopamine receptor (Homo sapiens), P35462 | D3R DiscoveRx beta-arrestin cells, luminescence, 90 min | max activation, % | 0.58% of 410,000 active; in the data active means max activation above about 30%; further: 0% is about no effect
Target sequence (P35462 whole entry, looked up): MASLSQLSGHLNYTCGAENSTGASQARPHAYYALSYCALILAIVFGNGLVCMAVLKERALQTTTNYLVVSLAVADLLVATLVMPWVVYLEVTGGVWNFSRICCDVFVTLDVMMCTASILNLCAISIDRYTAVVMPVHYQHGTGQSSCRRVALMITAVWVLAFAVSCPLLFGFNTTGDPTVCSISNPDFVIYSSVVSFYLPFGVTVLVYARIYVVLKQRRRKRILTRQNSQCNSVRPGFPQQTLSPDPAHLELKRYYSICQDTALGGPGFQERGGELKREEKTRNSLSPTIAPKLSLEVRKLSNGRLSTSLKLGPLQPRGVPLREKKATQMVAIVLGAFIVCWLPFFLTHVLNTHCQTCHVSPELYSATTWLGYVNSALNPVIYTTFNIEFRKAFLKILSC
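Cells at 1500/well, incubated overnight, then treated with pinned compounds (dopamine as control) for 90 min at 37 degrees C. DiscoveRx reagent added for 30 - 60 minutes at room temperature; luminescence read.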
IL-1B inflam inh = qHTS for Inhibitors of Inflammasome Signaling: IL-1-beta AlphaLISA Primary Screen; THP-1 LPS/ATP IL-1B secretion, AlphaLISA, 16 h; hits give low values; activity change, % at 57.5 µM; 4.7% of 360,000 active; AID 743279, 2014; in the data active means activity change below about -50%; inconclusive means mostly about -30% to -49%; further: on the % scale 0 is the no-effect control and ±100 the full control effect
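THP-1 cells pretreated 1 hr with compounds (up to 57.5 uM final), then stimulated with LPS (250 ng/mL final) plus ATP (1.25 mM final); secreted IL-1B measured by AlphaLISA after 16 hr, decreased signal indicating inhibition.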
D3 antag = qHTS of D3 Dopamine Receptor Antagonist: qHTS. D3R cells, DiscoveRx beta-arrestin luminescence, antagonist mode; hits give low values. 2.5% of 360,000 active. max response, negative = inhibition, %. AID 652054, 2013. D(3) dopamine receptor (Homo sapiens), P35462; in the data active means max response below about -50%; inconclusive means no clear call, values can overlap the other calls; further: on the % scale 0 is the no-effect control and ±100 the full control effect
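Cells expressing the human receptor were seeded at 1500 cells/well, incubated overnight at 37 degrees C in 5% CO2, then exposed to library compounds with dopamine controls for 90 minutes at 37 degrees C before luminescent detection.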
S2 tox = Viability Counterscreen for Primary qHTS for Inhibitors of ATXN expression; AID 651635, 2014; Potency, µM (highest dose often 56.7 µM), usual class: cytotoxic; 0.49% of 400,000 active; S2 cells (HEK-293 line with an ATXN2-luciferase reporter) viability, CellTiter-Fluor protease fluorescence, 24 h; further: potency means the concentration at half of the fitted maximal effect; nearly all actives have a fitted effect of over 40% in size
Integrin act MD = qHTS for Activators of Integrin-Mediated Alleviation for Muscular Dystrophy; alpha7betagal myoblasts, beta-gal FDG fluorescence, 48 h; 0.064% of 350,000 active; AID 624291, 2012; Potency, µM (titrated, usually from 38.3 µM), for inactives: at the highest dose activation, most hits filed as activators;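 further: potency means the concentration at half of the fitted maximal effect; 100% = response of the positive control SU9516; nearly all actives have a fitted effect of over 60% in size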
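Alpha7betagal+/- myoblasts (passage 13) were plated 16-24 hr, then exposed to compounds (1:260 dilution of DMSO stock) for 48 hours at 37C. After MPER lysis, β-galactosidase reporter activity was read as FDG fluorescence (ex 480/em 540) after 30 minutes.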
ATXN2 expr inh = Primary qHTS for Inhibitors of ATXN expression; HEK-293 ATXN2-luciferase reporter, luminescence, 24 h; Potency, µM (doses to about 57 µM), without a hit: at the top dose activity change, negative = inhibition, actives largely listed as inhibitors; 0.72% of 360,000 active; AID 1745845, 2022; further: potency means the concentration at half of the fitted maximal effect; on the % scale 0 is the no-effect control and ±100 the full control effect; nearly all actives have a fitted effect of over 55% in size
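qHTS (up to 57 uM final) was run with 24 h compound exposure of reporter cells at 37 °C. Each well was multiplexed: SteadyGlo luminescence measured ATXN2-luciferase expression after a fluorogenic Gly-Phe-AFC viability readout (25 uM final).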
* hit, by the source's call; i = inactive; ? = inconclusive; nt = no result given. Unless noted, the call rests on the fitted dose curve; in most records, active means well fitted curve in the direction sought with a large enough effect; inconclusive means small, poorly fitted or top-dose-only effect, or another doubt; inactive means no such curve, though single readings can be large; an effect the other way counts as inactive or inconclusive.

SMILES	DRD3 agonist	IL-1B inflam inh	D3 antag	S2 tox	Integrin act MD	ATXN2 expr inh
Cc1nc2c([nH]1)C1(CCN(Cc3ccccc3)CC1)C(C#N)=C(N)O2	0	-10	-7	i	13µM*	-4%
O=C(c1ccco1)N1CCN(Cc2cccc3ccccc23)CC1	32*	-24	-14	i	-18%	14%
CN(C(=O)COC(=O)c1ccc2c(=O)n3c(nc2c1)CCC3)C1CCS(=O)(=O)C1 (stereo not given)	1	-70*	8	i	12%	3%
C=CCn1c(SCC(=O)c2c(N)n(C3CC3)c(=O)[nH]c2=O)nnc1-c1ccccc1OC	-3	13	-1	i	23%	5%
COCCN(CC1CCCN(C2Cc3ccccc3C2)C1)C(=O)CCC(C)=O (stereo not given)	-6	-6	-18	i	4%	-3%
Cc1ccc(-n2c(-c3cc(-c4ccco4)[nH]n3)n[nH]c2=S)c(Br)c1	12	29	-4	i	7%	-16%
Cc1ccc(C(=O)Nc2nc(COc3ccccc3)cs2)s1	17	-87*	33	i	7%	2%
O=C(O)CN1C(=O)c2cccc3c(Br)ccc1c23	11	17	15	i	-20%	7%
Cc1ccc(-n2ncc3c(Nc4ccc5c(c4)OCCO5)ncnc32)cc1C	48*	nt	nt	i	nt	3%
CCNC(=O)NC1c2ccccc2CSc2ccccc21 (stereo not given)	-10	8	7	i	?	2%
C=C1CCC[C@]2(C)C[C@H]3OC(=O)C(CNC(CC)CO)[C@H]3CC12 (stereo not given in full)	-16	-98*	0	i	-6%	-21%
COc1ccc(CCNC(=O)c2ccc(Cn3c(SCC(=O)NCCC(C)C)nc4cc5c(cc4c3=O)OCO5)cc2)cc1OC	-1	nt	nt	nt	nt	nt
COCCCNc1nc2c(c(=O)n(Cc3ccc(Cl)cc3)c(=O)n2C)n1C	2	-6	16	i	0%	nt
O=C(CN1CCc2ccccc2C1)NCC(=O)Nc1ccc(F)cc1	-6	0	2	i	-15%	nt
COC(=O)c1cc(NC(=O)c2cccc([N+](=O)[O-])c2C)ccc1Cl	-8	-17	?	?	?	?
O=C(c1ccc(NS(=O)(=O)c2ccc(F)cc2)cc1)N1CCCCC1	1	-13	3	i	5%	1%
O=C(NCCSCc1cccc(Cl)c1)C1CCN(S(=O)(=O)Cc2ccccc2)CC1	1	nt	nt	?	nt	-22%
Cc1ccccc1NC(=O)c1ccc(CN2CCC(Cc3ccccc3)CC2)cc1	-19	-83*	-64*	i	-54%	-31%
Cc1ccc2cc3cc(C(=O)N4CCCCC4C)oc3nc2c1 (stereo not given)	-8	-77*	12	i	3%	34%
O=C(CN1CCN(c2ccccc2)CC1)N1CCc2[nH]c3ccccc3c2C1	7	11	?	i	-34%	-9%
Cc1nnc(SCC(=O)N2CCN(C(=O)c3ccco3)CC2)n1C	-1	66	7	i	25%	-7%
Cn1c(CN2CCCCC2)nc2cc(NS(=O)(=O)c3ccc(Cl)cc3)ccc21	-32	-16	-65*	i	2%	-4%
C=CCn1c(SCc2ccc(C(=O)Nc3nccs3)cc2)nnc1-c1ccc(C)c(Cl)c1	14	-52*	25	?	-24%	?
Clc1ccc(CNc2ccc(N3CCN(Cc4ccccc4)CC3)cc2)cc1	-7	-58*	?	?	-53%	-15%
CCOC(=O)C(C)Sc1nnc2c3ccccc3n(C)c2n1 (stereo not given)	5	56	1	i	11%	35%
CCc1nc2ccc(C(=O)NCCOc3ccc(OC)cc3)cn2c1N(C)Cc1cccs1	-7	-52*	12	?	nt	-28%

High-throughput results from PubChem BioAssay.
